In paper PMC7862700, “An all-to-all approach to the identification of sequence-specific readers for epigenetic DNA modifications on cytosine”:

Assays:
Test in all cases: DAPPL (digital affinity profiling via proximity ligation, sequencing); 10 mM Tris-HCl pH 7.5, 50 mM NaCl, 1 mM DTT, 4% glycerol, room temperature, 30 min; GST-TFs on glutathione beads, 16-mer random dsDNA library, 0.1% formaldehyde crosslink after washing; high values mean tight binding
[1] = molecular target: T1, FLI1 (Homo sapiens, UniProt Q01543 1-452); details: protein: recombinant; tags: N-terminal GST; dsDNA, one strand shown
T1 sequence: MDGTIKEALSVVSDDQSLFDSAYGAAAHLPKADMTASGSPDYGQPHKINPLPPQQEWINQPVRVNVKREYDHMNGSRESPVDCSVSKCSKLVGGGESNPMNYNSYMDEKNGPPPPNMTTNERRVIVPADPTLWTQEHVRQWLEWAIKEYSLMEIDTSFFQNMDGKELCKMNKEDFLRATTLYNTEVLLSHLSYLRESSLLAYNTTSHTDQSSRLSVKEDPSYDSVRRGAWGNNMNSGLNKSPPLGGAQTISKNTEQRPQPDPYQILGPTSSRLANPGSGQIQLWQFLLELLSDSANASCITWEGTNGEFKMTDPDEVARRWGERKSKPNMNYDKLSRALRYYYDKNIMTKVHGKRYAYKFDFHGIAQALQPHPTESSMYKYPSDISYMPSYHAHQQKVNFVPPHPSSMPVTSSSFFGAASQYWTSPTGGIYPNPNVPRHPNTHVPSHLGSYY
Outline: (§1)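 Yeast served to express human transcription factors as GST fusions, which were then captured on glutathione beads and labelled with DNA barcodes. Pooled with a tag-only sample, they were incubated with 200 nmole of a 16-mer random double-stranded DNA library for 30 min at room temperature in Tris/NaCl/DTT/glycerol buffer, washed, crosslinked with 0.1% formaldehyde, ligated by proximity, amplified by PCR and sequenced. Dividing each hexamer's read frequency for a factor by its frequency for the tag-only sample gives the binding signal.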

[2] = molecular target: T2, GABPA (Homo sapiens, UniProt Q06546 1-454); details: protein: recombinant; tags: N-terminal GST; dsDNA, one strand shown
T2 sequence: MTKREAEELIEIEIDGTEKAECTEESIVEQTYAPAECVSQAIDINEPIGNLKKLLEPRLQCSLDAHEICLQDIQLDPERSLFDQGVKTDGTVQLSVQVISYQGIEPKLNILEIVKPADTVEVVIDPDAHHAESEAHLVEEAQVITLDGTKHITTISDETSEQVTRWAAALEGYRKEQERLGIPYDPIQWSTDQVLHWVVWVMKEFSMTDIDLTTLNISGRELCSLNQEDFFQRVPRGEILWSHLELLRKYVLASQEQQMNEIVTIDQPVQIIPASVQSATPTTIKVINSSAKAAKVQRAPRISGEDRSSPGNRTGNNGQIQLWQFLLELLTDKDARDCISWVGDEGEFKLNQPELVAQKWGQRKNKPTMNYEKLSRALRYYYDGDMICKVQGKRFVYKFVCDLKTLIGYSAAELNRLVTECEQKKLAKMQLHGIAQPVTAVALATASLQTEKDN
Outline: as §1

[3] = molecular target: T3, ERG (Homo sapiens, UniProt P11308 1-479); details: protein: recombinant; tags: N-terminal GST; dsDNA, one strand shown
T3 sequence: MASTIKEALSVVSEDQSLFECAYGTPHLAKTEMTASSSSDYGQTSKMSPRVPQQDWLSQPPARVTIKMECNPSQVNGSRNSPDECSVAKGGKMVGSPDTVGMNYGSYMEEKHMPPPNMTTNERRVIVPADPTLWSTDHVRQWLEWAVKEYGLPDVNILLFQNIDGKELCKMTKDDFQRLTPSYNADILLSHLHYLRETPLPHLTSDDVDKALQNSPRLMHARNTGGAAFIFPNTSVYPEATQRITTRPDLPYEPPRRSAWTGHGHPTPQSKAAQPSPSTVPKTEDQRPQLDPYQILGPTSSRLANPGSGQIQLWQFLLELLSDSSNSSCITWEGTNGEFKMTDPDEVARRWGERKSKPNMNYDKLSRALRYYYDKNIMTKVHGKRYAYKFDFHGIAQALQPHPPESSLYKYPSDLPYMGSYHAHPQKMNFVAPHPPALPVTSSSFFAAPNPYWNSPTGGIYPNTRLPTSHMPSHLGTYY
Outline: as §1

[4] = molecular target: SPI1 (Homo sapiens, UniProt P17947 1-270); details: protein: recombinant; tags: N-terminal GST; dsDNA, one strand shown
Outline: as §1

[5] = molecular target: SPIB (Homo sapiens, UniProt Q01892 1-262); details: protein: recombinant; tags: N-terminal GST; dsDNA, one strand shown
Outline: as §1

[6] = molecular target: T4, ELK3 (Homo sapiens, UniProt P41970 1-407); details: protein: recombinant; tags: N-terminal GST; dsDNA, one strand shown
T4 sequence: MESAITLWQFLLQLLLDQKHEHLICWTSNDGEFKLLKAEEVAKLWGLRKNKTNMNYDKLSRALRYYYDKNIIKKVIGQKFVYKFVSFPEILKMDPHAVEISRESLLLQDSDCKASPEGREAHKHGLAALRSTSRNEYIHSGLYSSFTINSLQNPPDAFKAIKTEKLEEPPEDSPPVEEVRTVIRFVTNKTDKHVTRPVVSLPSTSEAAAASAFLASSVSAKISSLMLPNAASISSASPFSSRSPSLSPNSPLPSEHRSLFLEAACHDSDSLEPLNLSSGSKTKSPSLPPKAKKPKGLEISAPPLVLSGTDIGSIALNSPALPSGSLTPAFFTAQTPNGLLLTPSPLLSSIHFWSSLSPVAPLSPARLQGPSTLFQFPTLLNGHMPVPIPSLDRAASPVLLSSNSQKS
Outline: as §1

[7] = molecular target: ETV5 (Homo sapiens, UniProt P41161 1-510); details: protein: recombinant; tags: N-terminal GST; dsDNA, one strand shown
Outline: as §1

[8] = molecular target: HSF1 (Homo sapiens, UniProt Q00613 1-529); details: protein: recombinant; tags: N-terminal GST; chain copies: 3; dsDNA, one strand shown
Outline: as §1

[9] = molecular target: T5, SPIC (Homo sapiens, UniProt Q8N5J4 1-248); details: protein: recombinant; tags: N-terminal GST; dsDNA, one strand shown
T5 sequence: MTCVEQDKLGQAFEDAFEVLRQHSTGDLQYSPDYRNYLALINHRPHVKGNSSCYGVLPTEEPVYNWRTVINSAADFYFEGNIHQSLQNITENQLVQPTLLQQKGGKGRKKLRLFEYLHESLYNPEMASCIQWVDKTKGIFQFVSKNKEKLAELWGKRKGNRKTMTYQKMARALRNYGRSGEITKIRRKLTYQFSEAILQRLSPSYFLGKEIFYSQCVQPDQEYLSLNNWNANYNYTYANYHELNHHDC
Outline: as §1

[10] = molecular target: ELF4 (Homo sapiens, UniProt Q99607 1-663); details: protein: recombinant; tags: N-terminal GST; dsDNA, one strand shown
Outline: as §1

[11] = molecular target: T6, ELK4 (Homo sapiens, UniProt P28324-2 1-405); details: protein: recombinant; tags: N-terminal GST; dsDNA, one strand shown
T6 sequence: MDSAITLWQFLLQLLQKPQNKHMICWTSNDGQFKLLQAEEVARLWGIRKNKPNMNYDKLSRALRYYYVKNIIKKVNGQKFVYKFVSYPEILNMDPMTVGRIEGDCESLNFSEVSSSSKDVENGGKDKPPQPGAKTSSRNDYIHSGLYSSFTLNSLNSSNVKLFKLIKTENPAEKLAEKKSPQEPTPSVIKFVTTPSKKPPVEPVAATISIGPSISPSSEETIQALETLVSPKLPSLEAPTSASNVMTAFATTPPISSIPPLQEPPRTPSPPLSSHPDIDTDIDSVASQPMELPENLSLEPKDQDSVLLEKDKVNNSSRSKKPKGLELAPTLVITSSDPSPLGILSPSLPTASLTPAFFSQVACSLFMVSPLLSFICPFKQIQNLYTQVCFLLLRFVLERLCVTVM
Outline: as §1

[12] = molecular target: T7, ETV2 (Homo sapiens, UniProt O00321 1-342); details: protein: recombinant; tags: N-terminal GST; dsDNA, one strand shown
T7 sequence: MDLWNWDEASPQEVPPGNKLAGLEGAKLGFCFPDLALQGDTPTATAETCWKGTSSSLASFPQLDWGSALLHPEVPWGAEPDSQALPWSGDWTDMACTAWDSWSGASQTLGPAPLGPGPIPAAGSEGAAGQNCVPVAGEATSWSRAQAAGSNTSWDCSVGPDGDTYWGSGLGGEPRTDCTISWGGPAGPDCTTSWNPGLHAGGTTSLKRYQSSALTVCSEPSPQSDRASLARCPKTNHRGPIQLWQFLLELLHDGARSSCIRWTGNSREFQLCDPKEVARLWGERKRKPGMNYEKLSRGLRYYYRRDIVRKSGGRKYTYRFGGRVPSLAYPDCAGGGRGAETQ
Outline: as §1

[13] = molecular target: T8, ELF3 (Homo sapiens, UniProt P78545 1-371); details: protein: recombinant; tags: N-terminal GST; dsDNA, one strand shown
T8 sequence: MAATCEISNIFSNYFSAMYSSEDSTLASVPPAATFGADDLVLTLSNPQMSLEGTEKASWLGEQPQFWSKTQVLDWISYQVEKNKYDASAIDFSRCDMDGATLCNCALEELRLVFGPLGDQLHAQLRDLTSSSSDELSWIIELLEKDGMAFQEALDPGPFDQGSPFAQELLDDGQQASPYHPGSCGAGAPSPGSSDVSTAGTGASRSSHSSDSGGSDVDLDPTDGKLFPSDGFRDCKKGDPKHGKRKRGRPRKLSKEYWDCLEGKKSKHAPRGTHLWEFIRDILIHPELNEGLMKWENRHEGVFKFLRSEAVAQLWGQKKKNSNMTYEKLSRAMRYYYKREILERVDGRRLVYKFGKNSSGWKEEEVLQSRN
Outline: as §1

[14] = molecular target: CRX (Homo sapiens, UniProt O43186 1-299); details: protein: recombinant; tags: N-terminal GST; dsDNA, one strand shown
Outline: as §1

[15] = molecular target: ELF1 (Homo sapiens, UniProt P32519 1-619); details: protein: recombinant; tags: N-terminal GST; dsDNA, one strand shown
Outline: as §1

[16] = molecular target: T9, EHF (Homo sapiens, UniProt Q9NZC4 1-300); details: protein: recombinant; tags: N-terminal GST; dsDNA, one strand shown
T9 sequence: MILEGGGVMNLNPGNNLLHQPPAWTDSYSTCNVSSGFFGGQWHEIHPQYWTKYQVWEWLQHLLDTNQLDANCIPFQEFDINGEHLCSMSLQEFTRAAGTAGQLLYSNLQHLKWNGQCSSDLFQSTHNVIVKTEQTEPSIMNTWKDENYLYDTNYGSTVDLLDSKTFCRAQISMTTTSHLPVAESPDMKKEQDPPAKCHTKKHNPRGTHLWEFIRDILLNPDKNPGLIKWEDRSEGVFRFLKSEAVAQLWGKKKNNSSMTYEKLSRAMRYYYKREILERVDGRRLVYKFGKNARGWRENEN
Outline: as §1

[17] = molecular target: T10, FEV (Homo sapiens, UniProt Q99581 1-238); details: protein: recombinant; tags: N-terminal GST; dsDNA, one strand shown
T10 sequence: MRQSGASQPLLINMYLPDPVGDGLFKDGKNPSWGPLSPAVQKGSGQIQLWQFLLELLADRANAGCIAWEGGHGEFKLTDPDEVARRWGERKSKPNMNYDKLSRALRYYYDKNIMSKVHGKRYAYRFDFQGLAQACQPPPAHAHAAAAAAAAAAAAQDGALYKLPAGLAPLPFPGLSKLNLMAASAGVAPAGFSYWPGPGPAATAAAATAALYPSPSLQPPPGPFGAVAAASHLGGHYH
Outline: as §1

[18] = molecular target: ETV1 (Homo sapiens, UniProt P50549 1-477); details: protein: recombinant; tags: N-terminal GST; dsDNA, one strand shown
Outline: as §1

Sequence of HSF1 (Q00613 whole entry): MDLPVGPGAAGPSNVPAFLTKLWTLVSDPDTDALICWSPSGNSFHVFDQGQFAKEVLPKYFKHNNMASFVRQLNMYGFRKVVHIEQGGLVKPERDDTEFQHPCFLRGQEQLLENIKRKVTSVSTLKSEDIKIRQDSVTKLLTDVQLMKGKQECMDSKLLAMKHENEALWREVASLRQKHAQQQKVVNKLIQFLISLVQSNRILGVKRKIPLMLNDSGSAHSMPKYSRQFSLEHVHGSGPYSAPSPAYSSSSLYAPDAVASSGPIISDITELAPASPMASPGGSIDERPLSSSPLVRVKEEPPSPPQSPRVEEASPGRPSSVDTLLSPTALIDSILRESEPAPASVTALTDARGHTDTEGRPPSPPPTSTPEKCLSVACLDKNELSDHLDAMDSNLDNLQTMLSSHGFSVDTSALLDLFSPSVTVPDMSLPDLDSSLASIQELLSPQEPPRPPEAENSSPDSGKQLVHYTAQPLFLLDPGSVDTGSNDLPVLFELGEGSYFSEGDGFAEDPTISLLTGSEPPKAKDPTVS
Sequence of ELF4 (Q99607 whole entry): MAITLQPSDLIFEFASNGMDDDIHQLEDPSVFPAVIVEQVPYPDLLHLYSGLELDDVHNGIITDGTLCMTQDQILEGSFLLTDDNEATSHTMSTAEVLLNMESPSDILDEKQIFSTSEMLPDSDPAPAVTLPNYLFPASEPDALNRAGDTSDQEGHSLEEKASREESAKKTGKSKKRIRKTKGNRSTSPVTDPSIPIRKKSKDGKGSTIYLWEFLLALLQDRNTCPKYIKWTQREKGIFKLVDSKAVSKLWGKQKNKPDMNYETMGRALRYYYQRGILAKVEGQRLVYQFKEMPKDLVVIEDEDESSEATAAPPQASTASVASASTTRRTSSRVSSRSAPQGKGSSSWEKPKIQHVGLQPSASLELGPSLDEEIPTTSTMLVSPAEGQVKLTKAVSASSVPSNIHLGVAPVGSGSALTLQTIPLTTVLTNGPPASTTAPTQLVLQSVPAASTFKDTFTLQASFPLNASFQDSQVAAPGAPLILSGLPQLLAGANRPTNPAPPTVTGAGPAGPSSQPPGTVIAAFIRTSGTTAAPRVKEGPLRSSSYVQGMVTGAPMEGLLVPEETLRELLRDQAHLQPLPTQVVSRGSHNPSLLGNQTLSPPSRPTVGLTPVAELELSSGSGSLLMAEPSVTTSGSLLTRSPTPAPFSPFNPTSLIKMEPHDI
Sequence of CRX (O43186 whole entry): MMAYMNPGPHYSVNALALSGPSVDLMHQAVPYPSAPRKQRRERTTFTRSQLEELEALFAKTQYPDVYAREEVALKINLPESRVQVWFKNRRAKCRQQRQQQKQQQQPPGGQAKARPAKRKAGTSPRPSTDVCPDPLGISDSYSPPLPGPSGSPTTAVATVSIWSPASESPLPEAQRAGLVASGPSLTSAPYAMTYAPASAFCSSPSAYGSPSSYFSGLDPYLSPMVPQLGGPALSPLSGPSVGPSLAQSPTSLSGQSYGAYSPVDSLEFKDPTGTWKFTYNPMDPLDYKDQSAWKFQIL
Sequence of SPIB (Q01892 whole entry): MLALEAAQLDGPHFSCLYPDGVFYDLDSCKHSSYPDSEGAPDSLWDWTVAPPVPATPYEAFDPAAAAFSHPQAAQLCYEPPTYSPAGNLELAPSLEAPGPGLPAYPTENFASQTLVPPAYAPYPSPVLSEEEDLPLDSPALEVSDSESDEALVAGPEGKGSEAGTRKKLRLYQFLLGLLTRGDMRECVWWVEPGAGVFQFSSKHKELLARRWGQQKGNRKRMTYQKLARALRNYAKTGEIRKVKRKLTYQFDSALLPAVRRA
Sequence of ETV5 (P41161 whole entry): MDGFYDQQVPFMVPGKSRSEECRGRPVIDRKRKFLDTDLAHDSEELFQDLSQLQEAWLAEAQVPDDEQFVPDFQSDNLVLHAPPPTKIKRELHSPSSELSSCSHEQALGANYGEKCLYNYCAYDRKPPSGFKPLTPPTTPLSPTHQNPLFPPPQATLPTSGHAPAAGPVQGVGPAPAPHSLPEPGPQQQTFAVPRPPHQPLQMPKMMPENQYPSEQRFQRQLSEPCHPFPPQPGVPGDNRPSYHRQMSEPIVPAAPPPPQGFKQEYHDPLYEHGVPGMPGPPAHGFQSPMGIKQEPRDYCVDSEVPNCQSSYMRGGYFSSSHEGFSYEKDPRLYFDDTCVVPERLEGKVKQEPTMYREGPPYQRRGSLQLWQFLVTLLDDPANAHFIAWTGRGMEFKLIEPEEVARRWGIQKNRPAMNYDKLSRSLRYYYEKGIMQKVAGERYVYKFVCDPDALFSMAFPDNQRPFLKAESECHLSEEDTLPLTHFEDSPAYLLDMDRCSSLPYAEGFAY
Sequence of ETV1 (P50549 whole entry): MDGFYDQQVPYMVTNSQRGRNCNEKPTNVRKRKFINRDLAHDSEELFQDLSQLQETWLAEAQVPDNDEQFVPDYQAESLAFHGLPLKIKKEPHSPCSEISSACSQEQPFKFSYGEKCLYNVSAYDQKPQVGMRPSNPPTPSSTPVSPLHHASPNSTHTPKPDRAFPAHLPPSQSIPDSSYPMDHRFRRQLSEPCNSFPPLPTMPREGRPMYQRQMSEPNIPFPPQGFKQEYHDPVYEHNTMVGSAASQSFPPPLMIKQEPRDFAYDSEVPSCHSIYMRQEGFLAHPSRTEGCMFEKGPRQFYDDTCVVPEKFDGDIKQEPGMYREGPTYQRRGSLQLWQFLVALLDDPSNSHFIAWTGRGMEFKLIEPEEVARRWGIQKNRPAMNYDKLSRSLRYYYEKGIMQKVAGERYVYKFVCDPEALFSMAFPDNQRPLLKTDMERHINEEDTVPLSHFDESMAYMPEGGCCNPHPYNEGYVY
Sequence of ELF1 (P32519 whole entry): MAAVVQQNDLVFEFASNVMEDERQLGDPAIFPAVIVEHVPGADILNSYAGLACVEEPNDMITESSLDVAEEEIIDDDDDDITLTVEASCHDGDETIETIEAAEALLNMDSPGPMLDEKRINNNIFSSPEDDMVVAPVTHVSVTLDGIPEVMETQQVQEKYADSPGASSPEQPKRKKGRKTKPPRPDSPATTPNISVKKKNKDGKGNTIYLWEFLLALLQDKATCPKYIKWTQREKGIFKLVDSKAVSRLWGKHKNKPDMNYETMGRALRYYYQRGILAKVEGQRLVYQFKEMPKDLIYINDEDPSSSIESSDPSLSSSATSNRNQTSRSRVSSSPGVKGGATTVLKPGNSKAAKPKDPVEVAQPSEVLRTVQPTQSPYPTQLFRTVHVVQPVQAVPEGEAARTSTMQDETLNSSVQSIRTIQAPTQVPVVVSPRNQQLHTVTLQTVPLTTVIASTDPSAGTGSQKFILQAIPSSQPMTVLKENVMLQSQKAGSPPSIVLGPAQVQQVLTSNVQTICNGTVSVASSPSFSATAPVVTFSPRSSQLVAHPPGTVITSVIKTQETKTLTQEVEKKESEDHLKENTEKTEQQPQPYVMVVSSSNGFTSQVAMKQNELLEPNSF

Row | Sequence | binding signal [1] | binding signal [2] | binding signal [3] | binding signal [4] | binding signal [5] | binding signal [6] | binding signal [7] | binding signal [8] | binding signal [9] | binding signal [10] | binding signal [11] | binding signal [12] | binding signal [13] | binding signal [14] | binding signal [15] | binding signal [16] | binding signal [17] | binding signal [18]
1 | GTTAAA | 1.03 fold enrichment (6-mer frequency, TF over GST control) | 1.01 fold enrichment (6-mer frequency, TF over GST control) | 1.03 fold enrichment (6-mer frequency, TF over GST control) | 1.08 fold enrichment (6-mer frequency, TF over GST control) | 1.07 fold enrichment (6-mer frequency, TF over GST control) | 1.01 fold enrichment (6-mer frequency, TF over GST control) | 1.02 fold enrichment (6-mer frequency, TF over GST control) | 1.01 fold enrichment (6-mer frequency, TF over GST control) | 1.17 fold enrichment (6-mer frequency, TF over GST control) | 1.07 fold enrichment (6-mer frequency, TF over GST control) | 1.04 fold enrichment (6-mer frequency, TF over GST control) | 1.11 fold enrichment (6-mer frequency, TF over GST control) | 1.29 fold enrichment (6-mer frequency, TF over GST control) | 1.27 fold enrichment (6-mer frequency, TF over GST control) | – | – | – | –
2 | GGGTTT | 1.17 fold enrichment (6-mer frequency, TF over GST control) | 1.1 fold enrichment (6-mer frequency, TF over GST control) | 1.1 fold enrichment (6-mer frequency, TF over GST control) | 1.05 fold enrichment (6-mer frequency, TF over GST control) | 1.05 fold enrichment (6-mer frequency, TF over GST control) | 1.03 fold enrichment (6-mer frequency, TF over GST control) | 1.08 fold enrichment (6-mer frequency, TF over GST control) | 1.12 fold enrichment (6-mer frequency, TF over GST control) | 1.16 fold enrichment (6-mer frequency, TF over GST control) | 1.2 fold enrichment (6-mer frequency, TF over GST control) | 1.12 fold enrichment (6-mer frequency, TF over GST control) | 1.33 fold enrichment (6-mer frequency, TF over GST control) | 1.05 fold enrichment (6-mer frequency, TF over GST control) | 1.25 fold enrichment (6-mer frequency, TF over GST control) | 1.1 fold enrichment (6-mer frequency, TF over GST control) | 1.11 fold enrichment (6-mer frequency, TF over GST control) | 1.06 fold enrichment (6-mer frequency, TF over GST control) | 1.1 fold enrichment (6-mer frequency, TF over GST control)
